Our source for the binding signal values is PMC7862700, “An all-to-all approach to the identification of sequence-specific readers for epigenetic DNA modifications on cytosine”.

Holding throughout (assay): DAPPL (digital affinity profiling via proximity ligation, sequencing); 10 mM Tris-HCl pH 7.5, 50 mM NaCl, 1 mM DTT, 4% glycerol, room temperature, 30 min; GST-TFs on glutathione beads, 16-mer random dsDNA library, 0.1% formaldehyde crosslink after washing; high values mean tight binding
For assay [1], the target named is T1, FEV (Homo sapiens, UniProt Q99581 1-238).
T1 sequence: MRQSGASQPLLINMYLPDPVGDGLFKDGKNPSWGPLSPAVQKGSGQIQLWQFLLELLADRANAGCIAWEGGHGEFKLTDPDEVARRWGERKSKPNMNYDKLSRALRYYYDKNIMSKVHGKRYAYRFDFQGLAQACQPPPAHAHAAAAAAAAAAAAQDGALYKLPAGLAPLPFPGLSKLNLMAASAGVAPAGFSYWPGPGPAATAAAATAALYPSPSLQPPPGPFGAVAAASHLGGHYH
To be noted: protein: recombinant; tags: N-terminal GST; dsDNA, one strand shown. The method in brief: (§1)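 Human transcription factors were made in yeast as GST fusions, captured on glutathione beads and barcoded with DNA. With a tag-only sample included, the pool was incubated with 200 nmole of a random double-stranded 16-mer DNA library in Tris/NaCl/DTT/glycerol buffer at room temperature for 30 min, then crosslinked with 0.1% formaldehyde after washing, ligated by proximity, amplified and sequenced. For binding signal, each hexamer's read frequency for a factor is divided by its frequency for the tag-only sample.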

The target of assay [2] is ETV5 (Homo sapiens, UniProt P41161 1-510). To be noted: protein: recombinant; tags: N-terminal GST; dsDNA, one strand shown. The procedure, abridged: as §1
The target of assay [3] is HSF1 (Homo sapiens, UniProt Q00613 1-529). The conditions noted are these: protein: recombinant; tags: N-terminal GST; chain copies: 3; dsDNA, one strand shown. The method in brief: as §1
Assay [4] deals with T2, SPIC (Homo sapiens, UniProt Q8N5J4 1-248).
T2 sequence: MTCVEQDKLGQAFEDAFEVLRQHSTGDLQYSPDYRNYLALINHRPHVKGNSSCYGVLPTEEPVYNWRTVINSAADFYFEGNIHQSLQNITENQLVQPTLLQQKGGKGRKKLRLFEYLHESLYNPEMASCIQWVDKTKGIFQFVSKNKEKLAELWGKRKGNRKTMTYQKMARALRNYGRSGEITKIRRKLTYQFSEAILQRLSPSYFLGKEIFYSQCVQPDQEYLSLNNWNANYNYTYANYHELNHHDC
The conditions noted are these: protein: recombinant; tags: N-terminal GST; dsDNA, one strand shown. The procedure, abridged:
as §1

Assay [5] has as its target ELF4 (Homo sapiens, UniProt Q99607 1-663). To be noted: protein: recombinant; tags: N-terminal GST; dsDNA, one strand shown. The procedure, abridged:
as §1

For assay [6], the target named is T3, ELK4 (Homo sapiens, UniProt P28324-2 1-405).
T3 sequence: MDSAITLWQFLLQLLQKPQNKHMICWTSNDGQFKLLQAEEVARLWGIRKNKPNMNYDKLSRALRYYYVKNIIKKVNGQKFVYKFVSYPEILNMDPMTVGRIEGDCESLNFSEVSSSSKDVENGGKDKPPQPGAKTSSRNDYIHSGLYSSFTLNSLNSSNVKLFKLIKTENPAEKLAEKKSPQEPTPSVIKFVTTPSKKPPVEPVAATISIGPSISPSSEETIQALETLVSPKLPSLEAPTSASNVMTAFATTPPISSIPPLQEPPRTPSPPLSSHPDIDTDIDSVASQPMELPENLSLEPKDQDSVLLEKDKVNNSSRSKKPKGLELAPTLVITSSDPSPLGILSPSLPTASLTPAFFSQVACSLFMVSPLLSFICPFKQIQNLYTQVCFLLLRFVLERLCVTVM
To be noted: protein: recombinant; tags: N-terminal GST; dsDNA, one strand shown. The procedure, abridged:
as §1

In assay [7] the target is T4, ETV2 (Homo sapiens, UniProt O00321 1-342).
T4 sequence: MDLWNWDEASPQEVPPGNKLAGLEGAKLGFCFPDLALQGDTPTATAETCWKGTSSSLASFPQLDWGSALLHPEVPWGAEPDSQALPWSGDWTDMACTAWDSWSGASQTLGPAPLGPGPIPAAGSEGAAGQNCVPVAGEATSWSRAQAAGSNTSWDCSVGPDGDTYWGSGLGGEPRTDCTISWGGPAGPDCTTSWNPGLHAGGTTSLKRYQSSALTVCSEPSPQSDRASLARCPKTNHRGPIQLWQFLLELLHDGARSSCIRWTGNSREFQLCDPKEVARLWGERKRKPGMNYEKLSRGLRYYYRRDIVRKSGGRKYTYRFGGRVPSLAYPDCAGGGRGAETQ
To be noted: protein: recombinant; tags: N-terminal GST; dsDNA, one strand shown. The procedure, abridged:
as §1

Assay [8] concerns the target T5, ELF3 (Homo sapiens, UniProt P78545 1-371).
T5 sequence: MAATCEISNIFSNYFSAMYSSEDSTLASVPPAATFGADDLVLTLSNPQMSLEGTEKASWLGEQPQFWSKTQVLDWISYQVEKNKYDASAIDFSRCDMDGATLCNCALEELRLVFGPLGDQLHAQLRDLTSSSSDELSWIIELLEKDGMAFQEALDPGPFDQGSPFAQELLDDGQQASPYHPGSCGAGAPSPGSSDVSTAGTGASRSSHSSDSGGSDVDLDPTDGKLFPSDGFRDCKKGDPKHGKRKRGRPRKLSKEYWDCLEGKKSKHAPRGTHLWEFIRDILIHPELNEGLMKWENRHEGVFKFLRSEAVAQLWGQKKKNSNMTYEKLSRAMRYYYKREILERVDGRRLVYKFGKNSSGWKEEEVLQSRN
The conditions noted are these: protein: recombinant; tags: N-terminal GST; dsDNA, one strand shown. The procedure, abridged: as §1

Assay [9] concerns the target CRX (Homo sapiens, UniProt O43186 1-299). To be noted: protein: recombinant; tags: N-terminal GST; dsDNA, one strand shown. The method in brief:
as §1

Assay [10] addresses ETV1 (Homo sapiens, UniProt P50549 1-477). To be noted: protein: recombinant; tags: N-terminal GST; dsDNA, one strand shown. The procedure, abridged:
as §1

Assay [11] addresses T6, ERF (Homo sapiens, UniProt P50548 1-548).
T6 sequence: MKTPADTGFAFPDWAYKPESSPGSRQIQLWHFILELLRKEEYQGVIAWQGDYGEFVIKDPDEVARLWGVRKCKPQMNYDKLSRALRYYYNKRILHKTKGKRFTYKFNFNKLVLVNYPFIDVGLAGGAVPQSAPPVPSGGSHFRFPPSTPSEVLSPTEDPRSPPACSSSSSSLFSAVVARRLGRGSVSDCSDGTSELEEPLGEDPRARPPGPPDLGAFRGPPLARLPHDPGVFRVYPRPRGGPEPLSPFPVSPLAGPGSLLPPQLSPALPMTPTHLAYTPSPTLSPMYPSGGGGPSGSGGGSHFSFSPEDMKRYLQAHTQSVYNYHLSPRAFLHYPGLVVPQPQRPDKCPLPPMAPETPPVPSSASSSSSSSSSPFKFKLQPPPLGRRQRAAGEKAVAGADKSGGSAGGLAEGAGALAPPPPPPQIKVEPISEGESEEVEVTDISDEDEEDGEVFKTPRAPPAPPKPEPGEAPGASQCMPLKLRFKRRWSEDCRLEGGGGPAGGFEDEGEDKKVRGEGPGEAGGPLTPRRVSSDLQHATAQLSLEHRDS
The conditions noted are these: protein: recombinant; tags: N-terminal GST; dsDNA, one strand shown. The procedure, abridged: as §1

Assay [12] deals with T7, ETV3L (Homo sapiens, UniProt Q6ZN32 1-361).
T7 sequence: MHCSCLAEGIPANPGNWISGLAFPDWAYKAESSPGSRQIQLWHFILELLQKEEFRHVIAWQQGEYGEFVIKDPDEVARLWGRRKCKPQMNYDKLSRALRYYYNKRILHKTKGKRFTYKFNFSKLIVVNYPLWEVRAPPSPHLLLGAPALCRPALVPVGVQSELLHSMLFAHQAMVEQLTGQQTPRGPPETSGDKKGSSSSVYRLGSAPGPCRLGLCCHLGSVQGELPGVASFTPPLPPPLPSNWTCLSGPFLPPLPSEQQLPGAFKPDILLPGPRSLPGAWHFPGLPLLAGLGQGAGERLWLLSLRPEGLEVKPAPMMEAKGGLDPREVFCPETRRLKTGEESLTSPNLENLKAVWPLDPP
To be noted: protein: recombinant; tags: N-terminal GST; dsDNA, one strand shown. The method in brief: as §1

In assay [13] the target is T8, ETS2 (Homo sapiens, UniProt P15036 1-469).
T8 sequence: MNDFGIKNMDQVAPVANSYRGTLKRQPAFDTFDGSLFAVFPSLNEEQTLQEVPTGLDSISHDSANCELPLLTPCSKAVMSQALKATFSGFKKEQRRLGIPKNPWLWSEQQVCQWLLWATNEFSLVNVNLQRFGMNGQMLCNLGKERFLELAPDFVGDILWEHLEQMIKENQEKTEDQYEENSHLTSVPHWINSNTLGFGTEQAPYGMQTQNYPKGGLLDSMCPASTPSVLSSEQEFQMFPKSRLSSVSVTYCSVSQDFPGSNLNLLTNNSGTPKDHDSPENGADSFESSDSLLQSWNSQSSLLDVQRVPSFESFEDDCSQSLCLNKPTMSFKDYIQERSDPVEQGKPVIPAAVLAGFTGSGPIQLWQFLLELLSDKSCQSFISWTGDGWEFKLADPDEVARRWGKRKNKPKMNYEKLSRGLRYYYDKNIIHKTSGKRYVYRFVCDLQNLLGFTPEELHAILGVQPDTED
To be noted: protein: recombinant; tags: N-terminal GST; dsDNA, one strand shown. The method in brief:
as §1

Assay [14] has as its target T9, SPDEF (Homo sapiens, UniProt O95238 1-335).
T9 sequence: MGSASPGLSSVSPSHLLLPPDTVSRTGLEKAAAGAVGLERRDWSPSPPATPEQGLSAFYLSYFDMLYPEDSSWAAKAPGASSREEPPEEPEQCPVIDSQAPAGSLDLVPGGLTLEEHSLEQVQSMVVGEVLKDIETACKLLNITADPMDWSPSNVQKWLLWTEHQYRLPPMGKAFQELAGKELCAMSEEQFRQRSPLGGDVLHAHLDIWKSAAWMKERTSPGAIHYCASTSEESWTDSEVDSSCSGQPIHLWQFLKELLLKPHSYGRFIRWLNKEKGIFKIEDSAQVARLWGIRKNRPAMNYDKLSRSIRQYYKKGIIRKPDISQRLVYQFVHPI
To be noted: protein: recombinant; tags: N-terminal GST; dsDNA, one strand shown. The method in brief: as §1

Assay [15] has as its target T10, ETV7 (Homo sapiens, UniProt Q9Y603 1-341).
T10 sequence: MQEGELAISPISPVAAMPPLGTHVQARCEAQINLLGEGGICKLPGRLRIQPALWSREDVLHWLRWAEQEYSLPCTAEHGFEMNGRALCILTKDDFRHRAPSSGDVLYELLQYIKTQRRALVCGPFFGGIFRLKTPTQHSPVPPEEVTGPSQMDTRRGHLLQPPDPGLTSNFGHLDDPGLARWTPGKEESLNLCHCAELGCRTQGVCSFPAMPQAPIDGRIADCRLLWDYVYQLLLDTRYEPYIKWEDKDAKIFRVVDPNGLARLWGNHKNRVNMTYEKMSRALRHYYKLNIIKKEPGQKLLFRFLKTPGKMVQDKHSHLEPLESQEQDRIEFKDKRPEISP
The conditions noted are these: protein: recombinant; tags: N-terminal GST; dsDNA, one strand shown. The method in brief:
as §1

In assay [16] the target is T11, ELF5 (Homo sapiens, UniProt Q9UKW6-2 1-255).
T11 sequence: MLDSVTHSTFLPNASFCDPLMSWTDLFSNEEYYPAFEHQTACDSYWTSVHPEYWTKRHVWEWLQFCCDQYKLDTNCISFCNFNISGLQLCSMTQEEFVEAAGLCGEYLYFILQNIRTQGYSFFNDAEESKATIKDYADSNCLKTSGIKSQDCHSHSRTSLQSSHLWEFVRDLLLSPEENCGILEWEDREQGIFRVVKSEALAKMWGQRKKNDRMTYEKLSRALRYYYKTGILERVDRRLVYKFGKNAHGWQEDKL
To be noted: protein: recombinant; tags: N-terminal GST; dsDNA, one strand shown. The procedure, abridged:
as §1

In assay [17] the target is T12, ETV3 (Homo sapiens, UniProt P41162-2 1-143).
T12 sequence: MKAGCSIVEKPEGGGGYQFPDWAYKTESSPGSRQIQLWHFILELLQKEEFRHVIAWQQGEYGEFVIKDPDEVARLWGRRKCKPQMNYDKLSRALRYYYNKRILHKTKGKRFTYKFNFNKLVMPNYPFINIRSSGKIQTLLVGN
The conditions noted are these: protein: recombinant; tags: N-terminal GST; dsDNA, one strand shown. The procedure, abridged: as §1

Assay [18] concerns the target ETV6 (Homo sapiens, UniProt P41212 1-452). To be noted: protein: recombinant; tags: N-terminal GST; dsDNA, one strand shown. The method in brief: as §1

ETV1, sequence (P50549 whole entry): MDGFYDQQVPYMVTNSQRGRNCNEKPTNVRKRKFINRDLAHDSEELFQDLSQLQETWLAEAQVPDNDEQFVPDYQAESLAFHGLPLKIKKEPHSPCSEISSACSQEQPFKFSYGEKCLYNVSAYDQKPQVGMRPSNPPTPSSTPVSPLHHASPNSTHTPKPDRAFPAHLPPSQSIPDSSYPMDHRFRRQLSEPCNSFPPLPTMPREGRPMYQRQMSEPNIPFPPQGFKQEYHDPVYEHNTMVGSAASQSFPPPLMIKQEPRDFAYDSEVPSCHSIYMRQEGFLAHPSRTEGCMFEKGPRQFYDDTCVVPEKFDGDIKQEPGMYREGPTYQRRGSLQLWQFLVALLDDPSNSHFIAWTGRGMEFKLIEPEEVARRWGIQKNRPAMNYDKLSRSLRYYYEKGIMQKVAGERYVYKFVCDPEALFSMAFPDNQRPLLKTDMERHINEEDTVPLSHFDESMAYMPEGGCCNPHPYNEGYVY
ETV6, sequence (P41212 whole entry): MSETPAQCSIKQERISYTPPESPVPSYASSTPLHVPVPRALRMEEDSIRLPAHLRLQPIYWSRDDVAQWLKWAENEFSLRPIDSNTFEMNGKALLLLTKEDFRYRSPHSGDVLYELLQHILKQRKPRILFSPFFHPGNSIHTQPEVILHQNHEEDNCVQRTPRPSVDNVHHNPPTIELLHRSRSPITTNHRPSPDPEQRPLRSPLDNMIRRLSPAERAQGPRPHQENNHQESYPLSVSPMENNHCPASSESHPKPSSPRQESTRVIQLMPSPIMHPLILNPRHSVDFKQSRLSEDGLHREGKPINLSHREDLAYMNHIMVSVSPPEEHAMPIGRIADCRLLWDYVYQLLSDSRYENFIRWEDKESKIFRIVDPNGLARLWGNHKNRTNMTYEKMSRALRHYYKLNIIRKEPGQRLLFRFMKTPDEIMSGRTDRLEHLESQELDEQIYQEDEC
ETV5, sequence (P41161 whole entry): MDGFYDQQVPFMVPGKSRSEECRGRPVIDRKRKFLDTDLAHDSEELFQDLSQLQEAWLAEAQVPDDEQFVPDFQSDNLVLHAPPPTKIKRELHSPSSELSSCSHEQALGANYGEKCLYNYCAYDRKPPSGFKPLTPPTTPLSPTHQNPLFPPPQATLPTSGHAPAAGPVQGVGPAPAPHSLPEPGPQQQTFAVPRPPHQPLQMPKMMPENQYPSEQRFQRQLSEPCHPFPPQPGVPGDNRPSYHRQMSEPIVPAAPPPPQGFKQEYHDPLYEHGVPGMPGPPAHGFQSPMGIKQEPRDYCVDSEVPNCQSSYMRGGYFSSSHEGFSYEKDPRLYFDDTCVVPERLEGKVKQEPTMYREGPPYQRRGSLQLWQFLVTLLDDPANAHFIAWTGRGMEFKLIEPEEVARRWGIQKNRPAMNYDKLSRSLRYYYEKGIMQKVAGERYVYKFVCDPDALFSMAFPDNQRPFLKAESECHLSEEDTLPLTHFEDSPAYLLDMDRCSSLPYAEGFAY
HSF1, sequence (Q00613 whole entry): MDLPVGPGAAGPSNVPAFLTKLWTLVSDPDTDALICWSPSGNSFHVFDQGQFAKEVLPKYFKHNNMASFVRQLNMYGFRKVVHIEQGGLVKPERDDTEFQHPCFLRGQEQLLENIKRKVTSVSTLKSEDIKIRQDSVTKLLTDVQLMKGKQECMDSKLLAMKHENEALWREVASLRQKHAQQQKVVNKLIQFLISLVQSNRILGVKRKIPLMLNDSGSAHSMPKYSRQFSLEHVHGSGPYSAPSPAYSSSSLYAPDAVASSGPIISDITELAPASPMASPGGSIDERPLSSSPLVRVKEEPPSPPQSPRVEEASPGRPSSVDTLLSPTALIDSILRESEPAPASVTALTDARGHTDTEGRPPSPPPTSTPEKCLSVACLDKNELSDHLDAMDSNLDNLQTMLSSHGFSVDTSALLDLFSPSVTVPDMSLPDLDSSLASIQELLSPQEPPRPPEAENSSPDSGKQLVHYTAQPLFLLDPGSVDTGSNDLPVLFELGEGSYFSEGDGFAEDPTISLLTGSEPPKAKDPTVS
ELF4, sequence (Q99607 whole entry): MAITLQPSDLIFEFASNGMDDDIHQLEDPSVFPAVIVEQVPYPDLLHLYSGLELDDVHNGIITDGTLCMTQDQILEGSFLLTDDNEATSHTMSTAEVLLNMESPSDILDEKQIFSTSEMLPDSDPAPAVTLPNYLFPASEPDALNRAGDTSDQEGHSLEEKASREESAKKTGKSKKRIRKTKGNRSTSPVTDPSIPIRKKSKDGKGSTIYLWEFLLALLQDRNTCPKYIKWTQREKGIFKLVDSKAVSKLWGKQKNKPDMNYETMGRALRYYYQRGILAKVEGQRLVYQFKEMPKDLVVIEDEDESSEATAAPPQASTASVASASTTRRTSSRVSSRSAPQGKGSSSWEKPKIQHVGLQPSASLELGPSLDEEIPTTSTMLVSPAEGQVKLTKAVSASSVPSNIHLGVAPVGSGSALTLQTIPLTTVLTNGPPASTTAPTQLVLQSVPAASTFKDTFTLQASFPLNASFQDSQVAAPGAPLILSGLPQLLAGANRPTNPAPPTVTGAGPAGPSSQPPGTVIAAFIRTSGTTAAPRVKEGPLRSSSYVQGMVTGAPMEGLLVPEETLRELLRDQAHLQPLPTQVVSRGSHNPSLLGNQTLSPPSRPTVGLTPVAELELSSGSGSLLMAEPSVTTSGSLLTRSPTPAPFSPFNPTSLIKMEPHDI
CRX, sequence (O43186 whole entry): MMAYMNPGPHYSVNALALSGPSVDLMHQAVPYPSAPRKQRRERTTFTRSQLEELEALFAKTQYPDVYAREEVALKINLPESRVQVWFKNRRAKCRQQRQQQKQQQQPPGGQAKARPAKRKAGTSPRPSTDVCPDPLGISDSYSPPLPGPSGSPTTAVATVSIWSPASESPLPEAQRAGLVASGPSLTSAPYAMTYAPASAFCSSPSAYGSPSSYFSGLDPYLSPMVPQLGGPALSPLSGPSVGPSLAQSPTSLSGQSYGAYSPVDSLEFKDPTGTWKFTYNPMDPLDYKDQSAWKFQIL

In the case of TTTAAG, the binding signal is 1.31 fold enrichment (6-mer frequency, TF over GST control) in assay [1]; 1.34 fold enrichment (6-mer frequency, TF over GST control) in [2]; 1.87 fold enrichment (6-mer frequency, TF over GST control) in [3]; 1.47 fold enrichment (6-mer frequency, TF over GST control) in assay [4]; 1.29 fold enrichment (6-mer frequency, TF over GST control) in assay [5]; 1.22 fold enrichment (6-mer frequency, TF over GST control) in [6]. The binding signal in assay [7] was 1.38 fold enrichment (6-mer frequency, TF over GST control); in assay [8], 1.28 fold enrichment (6-mer frequency, TF over GST control); in assay [9] it was 2.81 fold enrichment (6-mer frequency, TF over GST control); in assay [10] it was 1.28 fold enrichment (6-mer frequency, TF over GST control); in assay [11], 1.3 fold enrichment (6-mer frequency, TF over GST control); in assay [12], 1.26 fold enrichment (6-mer frequency, TF over GST control). In addition, the binding signal in assay [13] was 1.36 fold enrichment (6-mer frequency, TF over GST control); in [14], 1.44 fold enrichment (6-mer frequency, TF over GST control); in [15], 1.33 fold enrichment (6-mer frequency, TF over GST control); in assay [16], 1.32 fold enrichment (6-mer frequency, TF over GST control); in assay [17] it was 1.24 fold enrichment (6-mer frequency, TF over GST control); in assay [18] it was 1.26 fold enrichment (6-mer frequency, TF over GST control).
